# According to PubChem BioAssay AID492998 (Southern Research Specialized Biocontainment Screening …, 2010):
# The campaign covered roughly 2,300 compounds. About 550 (24%) were called active. How the calls were made is not given here. Not all results are given here. Measured potencies and affinities stand elsewhere.
# Assay: Vero E6 cell cytotoxicity, dose response, cytotoxicity control for non-replicating M. tuberculosis project, secondary assay (AID 492998)
# Conditions: series mostly up to 20 µM
row,SMILES,outcome
1,O=S(=O)(CCN1CCN(c2ccccn2)CC1)c1ccc(Cl)cc1Cl,inactive
2,O=C(N[C@@H]1C[C@H]2CC[C@@H]1C2)c1ccco1,inactive
3,Cc1ccc(NCCC(=O)c2cccs2)cc1C,inactive
4,O=C(OCn1nnc2ccccc2c1=O)c1ccc(N2CCOCC2)c([N+](=O)[O-])c1,inactive
5,CCOC(=O)C1=C(C)NC(=O)NC1c1ccc(-c2ccc(F)cc2)o1 (stereo not drawn),inactive
6,CCOC(=O)c1ccc(N=C2SC(C(=O)Nc3ccc(C(=O)O)cc3)CC(=O)N2Cc2cccs2)cc1 (stereo not drawn),inactive
7,O=c1oc2ccccc2nc1/C=C(\O)c1ccc(Br)cc1,inactive
8,O=C(CCN1CCCCCC1)c1ccccc1,inactive
9,O=C(CCSc1ccccc1)N1CCCC1,inactive
10,Cc1nnc(N/N=C/c2ccc(Br)cc2)n1N,inactive
11,COCCSc1nnc(NC(=O)CCS(=O)(=O)Cc2ccccc2)s1,inactive
12,CCCCOc1ccc(CSCCN)cc1Cl,inactive
13,CC(=O)c1ccc(NC(=O)C(Cc2ccccc2)n2cccc2)cc1 (stereo not drawn),inactive
14,Cc1ccccc1C(=O)NNc1ccc([N+](=O)[O-])cc1,inactive
15,Cc1ccc(NC(=O)ON=C2CCCC2)cc1,inactive
16,Cc1cc(C)n(-c2ccc(C(=O)Oc3ccc4c(c3)OCO4)cc2)n1,inactive
17,CCN(CC)CCSc1nnc2c3cc(C)ccc3n(Cc3ccccc3)c2n1,inactive

row,SMILES,outcome
1,Cc1c(C(=O)NNC(=O)c2csc(N3CCOCC3)n2)oc2ccccc12,inactive
2,NC(=O)N/N=C/c1ccccc1OC(=O)c1cc2ccccc2oc1=O,inactive
3,O=C(Nc1ccccc1)c1ccc(Br)o1,inactive
4,CCC(C)(C)NC(=O)c1ccc(Br)o1,inactive
5,CC(C)(C)OC(=O)N/N=C\c1ccc(OC(=O)c2ccco2)cc1,inactive
6,CC1(c2nnc(-c3ccccc3)o2)CC(c2ccc(Cl)cc2)=NO1 (stereo not drawn),inactive
7,Clc1ccc(OCCOCCN2CCc3ccccc3C2)c(Cl)c1,inactive
8,COc1ccccc1/C=C/C=N/NC(=O)c1ccncc1,inactive
9,Cc1cc(C)n(-c2ccc(C(=O)OCC(=O)Nc3cc(Cl)ccc3[N+](=O)[O-])cc2)n1,inactive
10,Cc1ccc(CN2CC(C(=O)OCc3ccccc3Cl)CC2=O)cc1 (stereo not drawn),inactive
11,Cc1ccc(C(=O)COC(=O)CCc2ccc(S(=O)(=O)N3CCCCC3)cc2)cc1,inactive
12,Cc1ccc(N2NC(=O)/C(=C/C=C/c3ccco3)C2=O)cc1C,inactive
13,Cc1ccc(OCCCCn2ccnc2)c(Cl)c1,inactive
14,CC1(C)Oc2ccc(NC(=O)C3COc4ccccc4O3)cc2O1 (stereo not drawn),inactive
15,O=C(Oc1ccccc1Cl)c1ccc2c(=O)n3c(nc2c1)CCC3,inactive
16,CCOc1ncccc1C(=O)OCC(=O)N1CCc2ccccc21,inactive
